Experimental findings from PubChem BioAssay (NCI) are described below.

Test systems include SR leukemia; RPMI-8226 leukemia; OVCAR-8 ovarian; OVCAR-5 ovarian; OVCAR-4 ovarian; SK-OV-3 ovarian; IGROV1 ovarian; OVCAR-3 ovarian; HS 578T breast; NCI/ADR-RES ovarian; T-47D breast; BT-549 breast; MDA-MB-435 melanoma; SW-620 colon; MCF7 breast; HCT-116 colon; HCC-2998 colon; KM12 colon.
Common to all, as to assay: NCI-60 one-dose screen, 48 h (100 = growth as untreated, 0 = no growth, -100 = all killed)
What all share (settings): 10 µM unless noted

Compounds without any hit were thinned out: in the full panel of roughly 83,000, 20% have a hit.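 Note: values are percent growth. 100 is the growth of untreated cells, values between 100 and 0 indicate rising inhibition; between -100 and 0 indicates cell death.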 Values without a mark were called inactive. Active and inactive are the calls of the source. The calls were made as follows: active = growth percent below 10; inactive = the rest.

As to `O=C([C@@H](COCc1ccccc1)N1C(=O)[C@@H](N2C(=O)OC[C@@H]2c2ccccc2)[C@H]1/C=C/c1ccccc1)N1CCC(CCN2CCCCC2)CC1`, the growth in the assay on SR leukemia is 30.9%; in the assay with RPMI-8226 leukemia, 65.2%; in the assay on OVCAR-8 ovarian, 98.6%; with OVCAR-5 ovarian, 102%; with OVCAR-4 ovarian, 86.8%; in the assay with SK-OV-3 ovarian it was 86.6%. Moreover, the growth with IGROV1 ovarian is 84.1%; in the assay on OVCAR-3 ovarian it was 91.5%; in the assay on HS 578T breast, 90.8%; in the assay with NCI/ADR-RES ovarian, 95.4%; in the assay with T-47D breast, 77.2%; in the assay with BT-549 breast it was 90%. Besides, the growth is 97.7% with MDA-MB-435 melanoma; 98% in the assay on SW-620 colon; 74.9% with MCF7 breast; 83.1% in the assay on HCT-116 colon; 84% in the assay on HCC-2998 colon; 97.1% with KM12 colon.

`CCn1cc2c(cc1=O)-c1nc3ccccc3c3ccnc(c13)C2=O`: the growth in the assay on SR leukemia is 15.1%; in the assay on RPMI-8226 leukemia, 80.1%; with OVCAR-8 ovarian, 55.2%; with OVCAR-5 ovarian, 105%; in the assay with OVCAR-4 ovarian, 80.7%; with SK-OV-3 ovarian it was 45.8%. Also, the growth is 70.2% with IGROV1 ovarian; 73.8% in the assay with OVCAR-3 ovarian; 94.4% with HS 578T breast; 71.8% with NCI/ADR-RES ovarian; 56.8% in the assay on T-47D breast; 86.2% in the assay with BT-549 breast. Moreover, the growth in the assay on MDA-MB-435 melanoma is 63.3%; with SW-620 colon, 45.8%; in the assay on MCF7 breast, 29.6%; in the assay on HCT-116 colon, 50%; with HCC-2998 colon, 78.8%; with KM12 colon it was 78.7%.

For `CC(C)[C@@H]1CC[C@]2(C(=O)NCCCCN=C(N)N)CC[C@]3(C)[C@H](CC[C@@H]4[C@@]5(C)CCC(=O)C(C)(C)[C@@H]5CC[C@]43C)[C@@H]12`, the growth was 33.6% with SR leukemia; 36.3% with RPMI-8226 leukemia; 70.2% in the assay with OVCAR-8 ovarian; 97.4% in the assay on OVCAR-5 ovarian; 84.3% with OVCAR-4 ovarian; 91.7% with SK-OV-3 ovarian. In addition, the growth with IGROV1 ovarian is 25.6%; in the assay with OVCAR-3 ovarian it was 55.4%; in the assay on HS 578T breast, 73%; in the assay with NCI/ADR-RES ovarian, 101%; with T-47D breast it was 37.4%; with BT-549 breast, 90.5%. Also, the growth is 56.2% with MDA-MB-435 melanoma; 71.3% with SW-620 colon; 33.5% in the assay with MCF7 breast; 72.9% with HCT-116 colon; 53.7% with HCC-2998 colon; 40.9% in the assay with KM12 colon.

Take `C=C1CC[C@@H]2[C@](C)(COC(C)=O)[C@H](OC(C)=O)CC[C@@]2(C)[C@@H]1CC(Nc1ccc(S(=O)(=O)Nc2ccc(Cl)nn2)cc1)C1=CCOC1=O` (some centres undefined): the growth with SR leukemia is -5.26% (active); with RPMI-8226 leukemia it was -19.2% (active); in the assay on OVCAR-8 ovarian, 16.9%; with OVCAR-5 ovarian, 44.6%; in the assay on OVCAR-4 ovarian, 30.8%; in the assay with SK-OV-3 ovarian it was 86.1%. The growth in the assay on IGROV1 ovarian was 43.3%; with OVCAR-3 ovarian it was -56.1% (active); with HS 578T breast, 75.6%; in the assay with NCI/ADR-RES ovarian it was 16.7%; in the assay on T-47D breast, 34.1%; in the assay on BT-549 breast, -9.45% (active). In addition, the growth is 8.13% (active) with MDA-MB-435 melanoma; -37.7% (active) in the assay with SW-620 colon; 16.8% in the assay with MCF7 breast; -34.1% (active) in the assay on HCT-116 colon; 88.5% in the assay on HCC-2998 colon; 27% with KM12 colon.

As to `CCN(CC)CCCC(C)Nc1ccnc2c(OC)cccc12` (centres undefined), the growth in the assay with SR leukemia is 97.3%; in the assay with RPMI-8226 leukemia, 103%; with OVCAR-8 ovarian, 106%; in the assay with OVCAR-5 ovarian, 102%; in the assay with OVCAR-4 ovarian, 111%; in the assay with SK-OV-3 ovarian it was 117%. The growth was 109% with IGROV1 ovarian; 146% with OVCAR-3 ovarian; 127% with HS 578T breast; 110% with NCI/ADR-RES ovarian; 119% with T-47D breast; 118% in the assay on BT-549 breast. For the same compound, the growth is 118% in the assay with MDA-MB-435 melanoma; 115% in the assay on SW-620 colon; 101% with MCF7 breast; 112% with HCT-116 colon; 115% in the assay on HCC-2998 colon; 113% in the assay on KM12 colon.

Turning to `CCOC(=O)N1CCN(c2nc(Nc3cc(C)[nH]n3)c3ccccc3n2)CC1`, the growth was 17.3% in the assay with SR leukemia; 37.3% in the assay on RPMI-8226 leukemia; 74% in the assay with OVCAR-8 ovarian; 55.9% with OVCAR-5 ovarian; 49.5% in the assay on OVCAR-4 ovarian; 47.8% in the assay with SK-OV-3 ovarian. The growth with IGROV1 ovarian is 35.6%; with OVCAR-3 ovarian, 55.3%; in the assay with HS 578T breast it was 29.6%; with NCI/ADR-RES ovarian, 55.4%; with T-47D breast, 37.4%; in the assay with BT-549 breast, 56.8%. The growth with MDA-MB-435 melanoma is 14%; in the assay on SW-620 colon, 41.8%; in the assay on MCF7 breast it was 27.5%; with HCT-116 colon, 34.1%; in the assay on HCC-2998 colon it was 69%; in the assay on KM12 colon, 21.4%.

For the compound `O=C1Nc2ccccc2C12CC(c1ccc(Cl)cc1)=NN2` (centres undefined), the growth in the assay on SR leukemia was 86.2%; with RPMI-8226 leukemia it was 77.8%; in the assay on OVCAR-8 ovarian, 95.2%; with OVCAR-5 ovarian it was 95.8%; in the assay with OVCAR-4 ovarian, 98.6%; in the assay with SK-OV-3 ovarian it was 107%. For the same compound, the growth with IGROV1 ovarian is 101%; in the assay on OVCAR-3 ovarian, 116%; with HS 578T breast, 107%; in the assay with NCI/ADR-RES ovarian, 108%; in the assay with T-47D breast, 91.1%; with BT-549 breast, 98.5%. Further, the growth with MDA-MB-435 melanoma is 98.8%; in the assay on SW-620 colon it was 106%; in the assay with MCF7 breast it was 91.4%; in the assay on HCT-116 colon, 95.3%; in the assay with HCC-2998 colon, 108%; in the assay on KM12 colon, 110%.

With `CCCN(CCC)CN(CCC)CCC`, the growth is 101% in the assay on SR leukemia; 99.9% in the assay with RPMI-8226 leukemia; 105% with OVCAR-8 ovarian; 102% in the assay on OVCAR-5 ovarian; 117% in the assay on OVCAR-4 ovarian; 102% in the assay on SK-OV-3 ovarian. The growth is 111% with IGROV1 ovarian; 92.1% with OVCAR-3 ovarian; 98.8% in the assay with HS 578T breast; 105% in the assay on NCI/ADR-RES ovarian; 102% in the assay with T-47D breast; 91.4% in the assay with BT-549 breast. The growth was 99.4% in the assay with MDA-MB-435 melanoma; 103% with SW-620 colon; 93% in the assay on MCF7 breast; 95.7% in the assay with HCT-116 colon; 104% with HCC-2998 colon; 101% in the assay on KM12 colon.
